# From PubChem BioAssay
# Only some compounds are listed: those with a hit (about 17% of all), similar ones and a draw of the others.
# ATXN2 expr inh = Primary qHTS for Inhibitors of ATXN expression | 360,000 compounds, 0.72% hits | AID 1745845, 2022 | Potency, µM (series often up to 57 µM), for the others: at the top dose activity change, negative = inhibition, actives largely listed as inhibitors | HEK-293 ATXN2-luciferase reporter, luminescence, 24 h; note: % is set by controls: 0 for no effect and ±100 for the full control effect; nearly all actives have a fitted effect of over 55% in size
#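 qHTS (up to 57 uM final) was run with 24 h compound exposure of reporter cells at 37 °C. Each well was multiplexed: SteadyGlo luminescence measured ATXN2-luciferase expression after a fluorogenic Gly-Phe-AFC viability readout (25 uM final).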
# ATXN viability = Viability Counterscreen for Primary qHTS for Inhibitors of ATXN expression. S2 cells (HEK-293 line with an ATXN2-luciferase reporter) viability, CellTiter-Fluor protease fluorescence, 24 h. Potency, µM (series often up to 56.7 µM), actives largely listed as cytotoxic. 400,000 compounds, 0.49% hits; note: nearly all actives have a fitted effect of over 40% in size
# HepG2 tox = qHTS for Inhibitors of TGF-b: Cytotox Counterscreen | 410,000 compounds, 0.76% hits | HepG2 CAGA-GFP viability, ATP luminescence, 18 h | Potency, µM (doses to about 46.1 µM), for the others: at the top dose activity change, negative = cytotoxicity, usual class: cytotoxic
#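 CellTiter-Glo luminescence gave cytotoxicity after 18 hours at 37 degrees C. The cells were HepG2 CAGA-GFP in 1% FBS DMEM, stimulated with 500 pg/mL TGF-beta after compound addition. %Activity was normalised to no-cell wells (complete cell-killing) and DMSO (no toxicity), and curves were fitted and classified.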
# DT40 TDP1 CPT = qHTS for Inhibitors of human tyrosyl-DNA phosphodiesterase 1 (TDP1): qHTS in cells in presence of CPT. AID 686979, 2013. Potency, µM (doses to about 46.2 µM), for the others: top-dose activity change, negative = growth inhibition, usual class: inhibitors. 420,000 compounds, 12% hits. chicken DT40 Tdp1-/-;hTDP1 cells + 20 nM CPT, ATP luminescence, 48 h; note: % is set by controls: 0 for no effect and ±100 for the full control effect; nearly all actives have a fitted effect of over 55% in size
#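 Cell growth measured by CellTiter-Glo luminescence after a minimum 48 h, 37 C compound exposure with 20 nM CPT in Tdp1-knockout DT40 cells stably expressing hTDP1, seeded 400/well; qHTS titration format.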
# DT40 TDP1 no CPT = qHTS for Inhibitors of human tyrosyl-DNA phosphodiesterase 1 (TDP1): qHTS in cells in absence of CPT; Potency, µM (doses to about 46.2 µM), for inactives: top-dose activity change, negative = growth inhibition, hits mostly inhibitors; AID 686978, 2013; DT40 Tdp1-/- hTDP1 cells, no CPT, ATP luminescence, 48 h; 420,000 compounds, 15% hits; note: % is set by controls: 0 for no effect and ±100 for the full control effect; nearly all actives have a fitted effect of over 55% in size
#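 Luminescent ATP content (CellTiter-Glo) served as the growth readout. Knockout chicken DT40 cells expressing human TDP1 were exposed to compounds without camptothecin for a minimum 48 hr at 37 °C.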
# TGFb SMAD3 inh = qHTS for Inhibitors of TGF-b; HepG2 CAGA-GFP TGF-b/SMAD3 reporter, GFP fluorescence, 18 h; TGF-beta stimulated, 500 pg/mL final; Potency, µM (top dose mostly 46.1 µM), for the others: at the top dose activity, negative = inhibition, usual class: inhibitors; 410,000 compounds, 1.2% hits; AID 588855, 2011; note: % is set by controls: 0 for no effect and ±100 for the full control effect; nearly all actives have a fitted effect of over 65% in size
#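 First, reporter cells (HEPG2 CAGA-GFP) rested 2 h at 37 degrees C. Next, compounds were pinned in and TGF-beta added to 500 pg/mL final. After 18 h, GFP was imaged per cell and summed per well.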
# * = called active by the depositor; i = inactive; ? = inconclusive; · = no result given; [ ] = dose if it differs, or a comment. Calls come from the whole dose curve; as a rule, active = well fitted curve in the direction sought with a large enough effect; inconclusive = small, poorly fitted or top-dose-only effect, or another doubt; inactive = no such curve, though single readings can be large; an effect the other way counts as inactive or inconclusive. Potency is the fitted concentration of half-maximal effect.
SMILES,ATXN2 expr inh,ATXN viability,HepG2 tox,DT40 TDP1 CPT,DT40 TDP1 no CPT,TGFb SMAD3 inh
Cc1nn(CCC#N)c2c1P(=S)(N1CCCC1)OC(c1ccc(F)cc1)=N2 (configuration not stated),-9%,i,16%,29µM*,?,22%
Brc1ccc2[nH]cc(C=NN3CCCCCC3)c2c1,-1%,i,-3%,23µM*,13µM*,-22%
CN1C2CCC1CC(OC(c1ccccc1)c1ccc(Cl)cc1)C2 (configuration not stated),·,·,·,3µM*,4.7µM*,·
Cc1ccccc1OCC(=O)Nc1ccccc1C(=O)OCc1cc(=O)n2nc(C3CC3)sc2n1,-1%,i,3%,1.6µM*,1.6µM*,0%
CCC1C(=O)OC[C@H]1Cc1cncn1C (some centres not stated),·,·,·,5%,-6%,·
C[C@]12CC[C@H](O)C[C@H]1CC[C@@H]1[C@@H]2CC[C@]2(C)[C@@H](C3=CC(=O)OC3)CC[C@]12O,0.32µM*,?,-42%,?,12µM*,?
COc1ccc(/C=N\N=C(N)N)cc1,-27%,?,-26%,?,16µM*,4%
COc1cc([C@@H]2c3cc4c(cc3[C@@H](O)C3COC(=O)C32)OCO4)cc(OC)c1O (some centres not stated),-25%,·,10%,·,·,-17%
CSc1ccccc1C(=O)C1CCCN(Cc2ccncc2)C1 (configuration not stated),·,i,-16%,-21%,-14%,-7%
CCN(C=C1CC2C3CC=C4CC(O)CCC4(C)C3CCC2(C)C1=O)CC (configuration not stated),-5%,i,-20%,-2%,?,-6%
Cc1ccc2c(c1)C1CN(C)CCC1N2C(=O)COc1ccc(N(C)C(=O)C(C)(C)C)cc1 (configuration not stated),-17%,i,2%,?,18µM*,-1%
COC(=O)C1=C(c2ccc3ccccc3c2)C[C@@H]2CC[C@H]1N2C(=O)N1CCC(O)CC1,-2%,i,-19%,?,?,-13%
O=c1[nH]c(O)c(N=Nc2ccc(SC(F)F)cc2)c(=O)[nH]1,-3%,?,-8%,-7%,21%,-1%
CC(=O)[C@H]1CC[C@H]2[C@@H]3CC=C4C[C@@H](OS(=O)(=O)O)CC[C@]4(C)[C@H]3CC[C@]12C,4%,i,-2%,17%,26%,38%
Cc1c(C(=O)Nc2ccc(Br)cc2F)oc2ccc(S(=O)(=O)N3CCCCC3)cc12,0%,i,5%,?,?,-12%
COc1ccc(CNCCc2c[nH]c3ccccc23)c(OC)c1OC,-22%,i,-37%,16µM*,12µM*,-1%
CN1c2ccc([N+](=O)[O-])cc2CC2(C(=O)NC(=O)N(c3ccc(Br)cc3)C2=O)C1c1ccccc1 (configuration not stated),-10%,i,4%,18µM*,18µM*,-30%
N#Cc1ccc2nc(-c3ccc(CN4CCC(n5c(=O)[nH]c6ccccc65)CC4)cc3)c(-c3ccccc3)nc2c1,?,?,·,5.8µM*,9.2µM*,·
COC(=O)[C@@H]1C[C@@]1(C)[C@@H](NP(=O)(c1ccccc1)c1ccccc1)c1ccccc1,7%,i,0%,?,21µM*,3%
CC(=O)NC1=C(N2CC2C)C(=O)C(NC(C)=O)=C(N2CC2C)C1=O (configuration not stated),-11%,?,-7%,1.8µM*,4.6µM*,?
CN[C@@H](C)[C@@H](O)c1ccccc1,1%,i,-4%,-6%,9%,-7%
COC(=O)C1=C(c2ccc3ccccc3c2)C[C@@H]2CC[C@H]1N2C(=O)N1CCCCC1,-26%,?,-16%,2.3µM*,1.8µM*,?
CCC(=NCc1ccc(F)cc1)c1c(O)n(C)c(=O)n(C)c1=O,-11%,i,-3%,23µM*,18µM*,7%
C=C1C(C)C2C(Cc3ccccc3)NC(=O)C23C(OC(C)=O)C=CC(C)(O)CC(C)CC=CC3C1O (configuration not stated),0%,?,-20%,0.46µM*,0.73µM*,-19%
CNC[C@H](O)c1ccc(O)c(OC)c1,·,i,·,·,·,·
SMILES,ATXN2 expr inh,ATXN viability,HepG2 tox,DT40 TDP1 CPT,DT40 TDP1 no CPT,TGFb SMAD3 inh
C[C@H]1CN([C@@H](C)CO)C(=O)CCCn2nncc2CO[C@H]1CN(C)C(=O)Nc1ccc(N2CCCCC2)cc1,-3%,i,-16%,0%,-5%,-4%
Cc1cccc(CN2CCN(C(=O)Cc3ccccc3)CC2)c1,-13%,i,-4%,1%,-24%,-7%
COc1ccc(C=O)cc1,3%,i,-2%,17%,-13%,28%
O=C1NC(=O)N(Cc2ccccc2Cl)C(=O)/C1=C/c1cccs1,·,?,-47%,6.5µM*,4.6µM*,?
CC(C)NC(=O)C(C)N1CCN(S(=O)(=O)c2ccc3ccccc3c2)CC1 (configuration not stated),-38%,i,13%,18µM*,15µM*,0%
C/C=C1/CN2CC[C@]34C(=C(C=O)[C@H]1C[C@@H]23)Nc1ccccc14,·,·,·,-14%,?,·
CCOC(=O)c1cnc2c(ccc3ccccc32)c1Nc1ccc(C(C)=O)cc1,10%,i,-3%,?,23µM*,15%
CCOC(=O)c1ccc(NC(=O)c2sc3nc4c(cc3c2N)N2CCC4CC2)cc1,0%,?,-9%,-25%,?,3%
COc1cc(CC(C)N)cc2c1OCO2 (configuration not stated),-11%[116 µM],i,·,?,?,·
COc1ccc(CCNCc2ccccc2)cc1,·,i,-4%,-10%,?,0%
CC(C)n1c(/C=C/[C@H](O)C[C@H](O)CC(=O)O)c(-c2ccc(F)cc2)c2ccccc21,·,i,-5%,18µM*,29µM*,35%
